Laboratory results from the supplement of paper PMC8728848.
Shown is part of a subset that was picked to be rich in the strongest signals.

Assays:
Experiment in all cases: glycan array binding signal (z-score within array); higher = stronger binding
Conditions in all cases: glycan notation: IUPAC condensed, linker removed
[1] = target: Fuc(a1-2)Gal(b1-3)GlcNAc(b1-2)Man(a1-3)[Fuc(a1-2)Gal(b1-3)GlcNAc(b1-2)Man(a1-6)]Man(b1-4)GlcNAc(b1-4)GlcNAc
How it was run: (§1)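 Negative Z-scores can be read as non-binding. The Z-score is calculated within each array and then averaged across arrays of one protein sequence at different concentrations or buffers and across linkers. Arrays, 3228 in all, were curated from the Consortium for Functional Glycomics database and kept only where the protein sequence was available.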

[2] = target: Fuc(a1-2)Gal(b1-3)[Fuc(a1-4)]GlcNAc(b1-2)Man(a1-3)[Fuc(a1-2)Gal(b1-3)[Fuc(a1-4)]GlcNAc(b1-2)Man(a1-6)]Man(b1-4)GlcNAc(b1-4)[Fuc(a1-6)]GlcNAc(b1-4)[Fuc(a1-6)]GlcNAc
How it was run: as §1

[3] = target: Fuc(a1-2)Gal(b1-4)GlcNAc(b1-2)Man(a1-3)[Fuc(a1-2)Gal(b1-4)GlcNAc(b1-2)Man(a1-6)]Man(b1-4)GlcNAc(b1-4)[Fuc(a1-6)]GlcNAc
How it was run: as §1

[4] = target: Fuc(a1-2)Gal(b1-4)[Fuc(a1-3)]GlcNAc(b1-2)Man(a1-3)[Fuc(a1-2)Gal(b1-4)[Fuc(a1-3)]GlcNAc(b1-2)Man(a1-6)]Man(b1-4)GlcNAc(b1-4)[Fuc(a1-6)]GlcNAc
How it was run: as §1

[5] = target: Fuc(a1-2)[Gal(a1-3)]Gal(b1-4)[Fuc(a1-3)]GlcNAc
How it was run: as §1

[6] = target: Fuc(a1-2)[GalNAc(a1-3)]Gal(b1-4)[Fuc(a1-3)]GlcNAc(b1-3)GalNAc
How it was run: as §1

[7] = target: Fuc(a1-2)[GalNAc(a1-4)]Gal(b1-4)GlcNAc
How it was run: as §1

[8] = target: Fuc(a1-3)[Gal(b1-4)]GlcNAc6S
How it was run: as §1

Fuc(b1-3)GlcNAc = target: Fuc(b1-3)GlcNAc
How it was run: as §1

[9] = target: Gal(a1-3)Gal(b1-3)GlcNAc(b1-2)Man
How it was run: as §1

[10] = target: Gal(a1-3)Gal(b1-4)[Fuc(a1-3)]GlcNAc
How it was run: as §1

Gal(a1-3)GalNAc = target: Gal(a1-3)GalNAc
How it was run: as §1

[11] = target: Gal(a1-3)[Gal(a1-4)]Gal(b1-4)GlcNAc
How it was run: as §1

Gal(a1-4)Gal(b1-4)Glc = target: Gal(a1-4)Gal(b1-4)Glc
How it was run: as §1

[12] = target: Gal(b1-3)GalNAc(a1-3)[Fuc(a1-2)]Gal(b1-4)GlcNAc
How it was run: as §1

[13] = target: Gal(b1-3)GlcNAc(b1-3)GalNAc
How it was run: as §1

Gal(b1-3)GlcNAc6S = target: Gal(b1-3)GlcNAc6S
How it was run: as §1

[14] = target: Gal(b1-3)[Fuc(a1-4)]GlcNAc(b1-2)Man
How it was run: as §1

[15] = target: Gal(b1-3)[Fuc(a1-4)]GlcNAc(b1-2)Man(a1-3)[Gal(b1-3)[Fuc(a1-4)]GlcNAc(b1-2)Man(a1-6)]Man(b1-4)GlcNAc(b1-4)[Fuc(a1-6)]GlcNAc
How it was run: as §1

[16] = target: Gal(b1-3)[Fuc(a1-4)]GlcNAc(b1-6)GalNAc
How it was run: as §1

[17] = target: Gal(b1-4)GlcNAc(b1-3)Gal(b1-4)GlcNAc(b1-2)Man(a1-3)[Gal(b1-4)GlcNAc(b1-3)Gal(b1-4)GlcNAc(b1-2)Man(a1-6)]Man(b1-4)GlcNAc(b1-4)GlcNAc
How it was run: as §1

[18] = target: Gal(b1-4)GlcNAc(b1-3)Gal(b1-4)GlcNAc(b1-2)[Gal(b1-4)GlcNAc(b1-3)Gal(b1-4)GlcNAc(b1-6)]Man(a1-6)[Gal(b1-4)GlcNAc(b1-3)Gal(b1-4)GlcNAc(b1-2)Man(a1-3)]Man(b1-4)GlcNAc(b1-4)[Fuc(a1-6)]GlcNAc
How it was run: as §1

[19] = target: Gal(b1-4)GlcNAc(b1-3)Gal(b1-4)GlcNAc(b1-3)Gal(b1-4)GlcNAc(b1-2)Man(a1-3)[Gal(b1-4)GlcNAc(b1-3)Gal(b1-4)GlcNAc(b1-3)Gal(b1-4)GlcNAc(b1-2)Man(a1-6)]Man(b1-4)GlcNAc(b1-4)GlcNAc
How it was run: as §1

[20] = target: GalNAc(a1-3)GalNAc(b1-3)Gal(a1-4)Gal(b1-4)Glc
How it was run: as §1

GalNAc(b1-4)GlcNAc = target: GalNAc(b1-4)GlcNAc
How it was run: as §1

[21] = target: GalNAc(b1-4)GlcNAc(b1-3)GalNAc(b1-4)GlcNAc
How it was run: as §1

[22] = target: GlcNAc(a1-4)Gal(b1-4)GlcNAc(b1-3)Gal(b1-4)GlcNAc
How it was run: as §1

[23] = target: GlcNAc(b1-3)Gal(b1-4)GlcNAc(b1-2)[GlcNAc(b1-3)Gal(b1-4)GlcNAc(b1-6)]Man(a1-6)[GlcNAc(b1-3)Gal(b1-4)GlcNAc(b1-2)Man(a1-3)]Man(b1-4)GlcNAc(b1-4)GlcNAc
How it was run: as §1

[24] = target: GlcNAc(b1-3)Gal(b1-4)GlcNAc(b1-3)Gal(b1-4)GlcNAc(b1-2)Man(a1-3)[GlcNAc(b1-3)Gal(b1-4)GlcNAc(b1-3)Gal(b1-4)GlcNAc(b1-2)Man(a1-6)]Man(b1-4)GlcNAc(b1-4)GlcNAc
How it was run: as §1

[25] = target: GlcNAc(b1-3)Gal(b1-4)GlcNAc(b1-3)GalNAc
How it was run: as §1

GlcNAc(b1-3)GalNAc = target: GlcNAc(b1-3)GalNAc
How it was run: as §1

[26] = target: Neu5Ac(a2-3)Gal(b1-3)GalNAc6S
How it was run: as §1

[27] = target: Neu5Ac(a2-3)Gal(b1-4)GlcNAc(b1-2)[Neu5Ac(a2-3)Gal(b1-4)GlcNAc(b1-4)]Man(a1-3)[GlcNAc(b1-4)][Neu5Ac(a2-3)Gal(b1-4)GlcNAc(b1-2)[Neu5Ac(a2-3)Gal(b1-4)GlcNAc(b1-6)]Man(a1-6)]Man(b1-4)GlcNAc(b1-4)GlcNAc
How it was run: as §1

[28] = target: Neu5Ac(a2-3)Gal(b1-4)[Fuc(a1-3)]GlcNAc(b1-2)Man
How it was run: as §1

[29] = target: Neu5Ac(a2-3)Gal(b1-4)[Fuc(a1-3)]GlcNAc(b1-3)Gal(b1-4)GlcNAc
How it was run: as §1

Neu5Ac(a2-6)Gal = target: Neu5Ac(a2-6)Gal
How it was run: as §1

[30] = target: Neu5Ac(a2-6)Gal(b1-4)GlcNAc(b1-2)Man
How it was run: as §1

[31] = target: Neu5Ac(a2-6)Gal(b1-4)GlcNAc(b1-2)Man(a1-3)[GlcNAc(b1-4)][Neu5Ac(a2-6)Gal(b1-4)GlcNAc(b1-2)Man(a1-6)]Man(b1-4)GlcNAc(b1-4)GlcNAc
How it was run: as §1

[32] = target: Neu5Ac(a2-6)Gal(b1-4)GlcNAc(b1-2)[Neu5Ac(a2-6)Gal(b1-4)GlcNAc(b1-4)]Man(a1-3)[GlcNAc(b1-4)][Neu5Ac(a2-6)Gal(b1-4)GlcNAc(b1-4)Man(a1-6)]Man(b1-4)GlcNAc(b1-4)GlcNAc
How it was run: as §1

[33] = target: Neu5Ac(a2-6)Gal(b1-4)GlcNAc(b1-3)Gal(b1-4)GlcNAc(b1-3)Gal(b1-4)GlcNAc(b1-2)Man(a1-3)[Neu5Ac(a2-6)Gal(b1-4)GlcNAc(b1-3)Gal(b1-4)GlcNAc(b1-3)Gal(b1-4)GlcNAc(b1-2)Man(a1-6)]GalNAc
How it was run: as §1

[34] = target: Neu5Ac(a2-8)Neu5Ac(a2-8)Neu5Ac(a2-3)Gal(b1-4)Glc
How it was run: as §1

[35] = target: Neu5Gc(b2-6)Gal(b1-4)GlcNAc
How it was run: as §1

B1: Odorranalectin (Odorrana grahami), B3TFE9_RANGR (peptide)
chain: YASPKCFRYPNGVLACT
[1]
  glycan array binding signal (z-score): 0.133
[2]
  glycan array binding signal (z-score): 1.89
[3]
  glycan array binding signal (z-score): -0.142
[4]
  glycan array binding signal (z-score): 3.75
[5]
  glycan array binding signal (z-score): 0.56
[6]
  glycan array binding signal (z-score): 2.29
[7]
  glycan array binding signal (z-score): -0.278
[8]
  glycan array binding signal (z-score): -0.198
Fuc(b1-3)GlcNAc
  glycan array binding signal (z-score): -0.094
[9]
  glycan array binding signal (z-score): -0.387
[10]
  glycan array binding signal (z-score): -0.625
Gal(a1-3)GalNAc
  glycan array binding signal (z-score): 0.618
[11]
  glycan array binding signal (z-score): 1.47
Gal(a1-4)Gal(b1-4)Glc
  glycan array binding signal (z-score): 0.575
[12]
  glycan array binding signal (z-score): -0.258
[13]
  glycan array binding signal (z-score): -0.188
Gal(b1-3)GlcNAc6S
  glycan array binding signal (z-score): -0.064
[14]
  glycan array binding signal (z-score): 3.92
[15]
  glycan array binding signal (z-score): -0.246
[16]
  glycan array binding signal (z-score): -0.061
[17]
  glycan array binding signal (z-score): 7.59
[18]
  glycan array binding signal (z-score): 0.555
[19]
  glycan array binding signal (z-score): 2.11
[20]
  glycan array binding signal (z-score): -0.385
GalNAc(b1-4)GlcNAc
  glycan array binding signal (z-score): 4.83
[21]
  glycan array binding signal (z-score): 0.347
[22]
  glycan array binding signal (z-score): -0.376
[23]
  glycan array binding signal (z-score): 8.95
[24]
  glycan array binding signal (z-score): 3.67
[25]
  glycan array binding signal (z-score): 0.083
GlcNAc(b1-3)GalNAc
  glycan array binding signal (z-score): -0.315
[26]
  glycan array binding signal (z-score): 0.438
[27]
  glycan array binding signal (z-score): -0.481
[28]
  glycan array binding signal (z-score): -0.405
[29]
  glycan array binding signal (z-score): -0.026
Neu5Ac(a2-6)Gal
  glycan array binding signal (z-score): -0.415
[30]
  glycan array binding signal (z-score): -0.092
[31]
  glycan array binding signal (z-score): -0.309
[32]
  glycan array binding signal (z-score): -0.055
[33]
  glycan array binding signal (z-score): 7.51
[34]
  glycan array binding signal (z-score): -0.429
[35]
  glycan array binding signal (z-score): -0.155
